Records with an inconclusive call do not appear. Calls of active or inactive are those of the source. The calls were made as follows, unless noted: active = hit-call score of the fitted dose curve at least 0.9, where 1 is the maximum; inactive = score below 0.9.
How the values were obtained:
[1] = ATG_NRF2_ARE_CIS: Attagene CIS-FACTORIAL HepG2 Assay for human Nuclear Factor Erythroid 2 Related Factor 2 (NFR2) response to Antioxidant Response Elements (ARE) (AID 2282992); details: HepG2 Attagene ARE/NRF2 reporter, transcription factor activity; actives raise or lower the signal;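 as to AC50: reporter mRNA level measured by RT-PCR and capillary electrophoresis fluorescence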
Summary of the method: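 Transient MRTU transfection of HepG2; 24 h compound exposure; TriZol RNA, RT with oligo(dT), PCR, 6-FAM primer extension, HpaI cut, CE. Bidirectional fit vs DMSO.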

[2] = ATG_Oct_MLP_CIS: Attagene CIS-FACTORIAL HepG2 Assay for human Octamer-Binding Transcription Factor (Oct) (AID 2282993); details: HepG2 Attagene cis-factorial Oct reporter, mRNA; actives raise or lower the signal
Summary of the method: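 Read-out: reporter mRNA via RT-PCR plus capillary electrophoresis of 6-FAM-labelled fragments. Transiently transfected HepG2, 24 h exposure, endogenous TF activity on cis elements. Gain or loss of signal fitted relative to DMSO.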

[3] = molecular target: Cellular tumor antigen p53 (Homo sapiens) (UniProt P04637); test: ATG_p53_CIS: Attagene CIS-FACTORIAL HepG2 Assay for human p53 Transcription Factor (AID 2282994); details: HepG2 p53 cis-element reporter, Attagene mRNA; actives raise or lower the signal
Cellular tumor antigen p53 (Homo sapiens), sequence (P04637 whole entry, looked up): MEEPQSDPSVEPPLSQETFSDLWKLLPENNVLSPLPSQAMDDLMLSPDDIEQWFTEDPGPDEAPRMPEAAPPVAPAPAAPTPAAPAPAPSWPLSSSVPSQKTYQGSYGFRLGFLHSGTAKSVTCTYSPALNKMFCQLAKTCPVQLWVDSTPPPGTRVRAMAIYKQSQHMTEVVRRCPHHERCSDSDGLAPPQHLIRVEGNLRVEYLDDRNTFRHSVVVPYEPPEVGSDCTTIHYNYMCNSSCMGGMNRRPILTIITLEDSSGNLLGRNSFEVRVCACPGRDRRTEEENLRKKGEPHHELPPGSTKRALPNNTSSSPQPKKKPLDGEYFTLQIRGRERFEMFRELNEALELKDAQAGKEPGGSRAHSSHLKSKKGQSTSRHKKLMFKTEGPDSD
Summary of the method: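 HepG2, transient MRTU transfection (cis promoter elements, endogenous TFs); 24 h dosing; RNA isolation, RT-PCR, 6-FAM primer extension, HpaI digest, CE fluorescence; bidirectional fit vs DMSO.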

[4] = BSK_3C_uPAR: BioMAP Diversity Plus: 3C Assay for Urokinase-type plasminogen activator receptor (uPAR) Biomarker Activity (AID 2282998); details: BioMAP 3C HUVEC, uPAR biomarker ELISA; actives raise or lower the signal
Summary of the method: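 HUVEC primary cells; 24 h post-dose; uPAR by ELISA; gain or loss of signal fitted bidirectionally vs DMSO baseline.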

[5] = BSK_3C_VCAM1: BioMAP Diversity Plus: 3C Assay for Vascular cell adhesion molecule 1 (VCAM1) Biomarker Activity (AID 2282999); details: BioMAP 3C HUVEC, VCAM1 ELISA, cytokine-stimulated; actives raise or lower the signal
Summary of the method: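 Human umbilical vein endothelial cells (3C system), biomarker read by ELISA 24 h after dosing; bidirectional fit against DMSO baseline. Cytotoxicity tracked by SRB total-protein staining in parallel cultures at biomarker time.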

[6] = BSK_4H_Eotaxin3: BioMAP Diversity Plus: 4H Assay for Eotaxin 3 Biomarker Activity (AID 2283000); details: primary human endothelial cells (HUVEC); actives raise or lower the signal
Summary of the method: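 Eotaxin-3 (CCL26) levels were measured by ELISA in HUVEC primary cultures 24 h post-dosing. Gain or loss of signal was fitted in both directions, with DMSO serving as baseline and negative control.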

[7] = molecular target: human Peroxisome Proliferator-activated Receptor delta (PPARd), PPARD (gene 5467) (UniProt Q03181); test: ATG_PPARd_TRANS: Attagene TRANS-FACTORIAL HepG2 Assay for human Peroxisome Proliferator-activated Receptor delta (PPARd) (AID 2283002; active = hit-call score of the fitted dose curve at least 0.9, where 1 is the maximum)
human Peroxisome Proliferator-activated Receptor delta (PPARd), PPARD (gene 5467), sequence (Q03181 whole entry, looked up, the tested form may be a part): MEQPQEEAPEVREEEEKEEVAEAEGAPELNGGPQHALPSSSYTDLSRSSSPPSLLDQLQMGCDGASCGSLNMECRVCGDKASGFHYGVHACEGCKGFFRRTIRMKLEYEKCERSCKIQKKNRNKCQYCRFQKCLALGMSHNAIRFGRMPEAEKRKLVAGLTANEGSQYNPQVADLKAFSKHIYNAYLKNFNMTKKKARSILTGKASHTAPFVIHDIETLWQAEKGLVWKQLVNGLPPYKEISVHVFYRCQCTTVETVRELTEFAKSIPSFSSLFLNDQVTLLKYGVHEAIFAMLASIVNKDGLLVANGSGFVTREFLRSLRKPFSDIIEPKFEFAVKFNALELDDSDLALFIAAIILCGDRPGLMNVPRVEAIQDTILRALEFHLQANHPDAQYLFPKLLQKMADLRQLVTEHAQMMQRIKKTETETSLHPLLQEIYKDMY
Summary of the method: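 Read-out: reporter mRNA induction, quantified by fluorescent RT-PCR products resolved by capillary electrophoresis. Human HepG2 liver cells carried transiently transfected Gal4-UAS reporter constructs with chimeric NR-Gal4 fusions. Cells were dosed for 24 h; DMSO served as baseline.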

[8] = read-out: Intercellular Adhesion Molecule 1 (ICAM1), ICAM1 (gene 3383); test: BSK_3C_ICAM1: BioMAP Diversity Plus: 3C Assay for Intercellular Adhesion Molecule 1 (ICAM1) Biomarker Activity (AID 2283003); details: primary human endothelial cells (HUVEC); actives raise or lower the signal
Summary of the method: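 Primary human umbilical vein endothelial cells in the BioMAP 3C system were exposed to chemicals for 24 h, then ICAM-1 was quantified by ELISA. Activity was fitted bidirectionally against the DMSO negative control baseline.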

[9] = BSK_3C_Proliferation: Cell Proliferation Assessment in the BioMAP Diversity Plus: 3C Assay (AID 2283006); details: primary human endothelial cells (HUVEC);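 as to AC50: potency may reflect either rise or fall in cell number versus DMSO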
Summary of the method: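 Human umbilical vein endothelial cells were grown sub-confluent and exposed to chemical for 48 h, then fixed with 10% TCA and stained with 0.1% sulforhodamine B; absorbance at 560 nm gave relative cell number, fitted bidirectionally against DMSO baseline.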

[10] = molecular target: Peroxisome proliferator-activated receptor gamma (Homo sapiens) (UniProt P37231); test: ATG_PPARg_TRANS: Attagene TRANS-FACTORIAL HepG2 Assay for human Peroxisome Proliferator-activated Receptor-gamma (PPARg) (AID 2283007; active = hit-call score of the fitted dose curve at least 0.9, where 1 is the maximum)
Peroxisome proliferator-activated receptor gamma (Homo sapiens), sequence (P37231 whole entry, looked up, the tested form may be a part): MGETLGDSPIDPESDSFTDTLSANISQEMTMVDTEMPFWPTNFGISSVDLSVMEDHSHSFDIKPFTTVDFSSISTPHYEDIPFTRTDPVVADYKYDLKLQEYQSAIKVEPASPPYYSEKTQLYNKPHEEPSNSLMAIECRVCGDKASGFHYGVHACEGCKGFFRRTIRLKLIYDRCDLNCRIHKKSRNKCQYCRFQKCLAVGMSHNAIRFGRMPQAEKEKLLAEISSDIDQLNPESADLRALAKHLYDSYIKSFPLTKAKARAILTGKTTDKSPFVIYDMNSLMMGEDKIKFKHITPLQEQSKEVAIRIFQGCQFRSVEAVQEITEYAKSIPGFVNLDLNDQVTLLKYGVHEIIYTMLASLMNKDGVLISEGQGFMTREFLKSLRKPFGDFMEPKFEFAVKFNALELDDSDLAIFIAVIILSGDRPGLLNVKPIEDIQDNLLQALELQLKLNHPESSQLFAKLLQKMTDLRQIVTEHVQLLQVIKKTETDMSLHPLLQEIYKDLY
Summary of the method: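 Liver-derived HepG2 cells expressing an exogenous NR-Gal4 chimera alongside GAL4-UAS reporter genes; 24 h exposure. Fluorescence of reporter RT-PCR products, separated by capillary electrophoresis, gives mRNA induction relative to DMSO.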

[11] = molecular target: human Retinoic Acid Receptor gamma (RARg), RARG (gene 5916) (UniProt P13631); test: ATG_RARg_TRANS: Attagene TRANS-FACTORIAL HepG2 Assay for human Retinoic Acid Receptor gamma (RARg) (AID 2283009; active = hit-call score of the fitted dose curve at least 0.9, where 1 is the maximum)
human Retinoic Acid Receptor gamma (RARg), RARG (gene 5916), sequence (P13631 whole entry, looked up, the tested form may be a part): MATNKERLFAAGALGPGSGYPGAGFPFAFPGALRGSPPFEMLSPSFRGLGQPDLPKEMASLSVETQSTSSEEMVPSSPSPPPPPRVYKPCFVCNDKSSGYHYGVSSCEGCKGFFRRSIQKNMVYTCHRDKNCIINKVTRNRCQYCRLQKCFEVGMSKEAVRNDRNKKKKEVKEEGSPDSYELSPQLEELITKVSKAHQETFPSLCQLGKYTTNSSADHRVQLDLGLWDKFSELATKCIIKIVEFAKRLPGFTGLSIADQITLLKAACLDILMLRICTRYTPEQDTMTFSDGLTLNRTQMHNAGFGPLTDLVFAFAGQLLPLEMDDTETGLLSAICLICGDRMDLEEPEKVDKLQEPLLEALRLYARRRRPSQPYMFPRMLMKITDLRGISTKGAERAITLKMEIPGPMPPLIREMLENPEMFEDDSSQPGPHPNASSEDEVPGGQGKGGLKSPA
Summary of the method: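 HepG2 cells transiently transfected with multiplexed reporter units expressing chimeric RARg-GAL4 and GAL4-UAS-driven reporters; 24 h compound exposure. Reporter mRNA quantified by RT-PCR with fluorescent labelling and capillary electrophoresis; gain-of-signal fitted relative to DMSO baseline.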

[12] = molecular target: human RAR-related Orphan Receptor beta (RORb), RORB (gene 6096) (UniProt Q92753); test: ATG_RORb_TRANS: Attagene TRANS-FACTORIAL HepG2 Assay for human RAR-related Orphan Receptor beta (RORb) (AID 2283010; active = hit-call score of the fitted dose curve at least 0.9, where 1 is the maximum)
human RAR-related Orphan Receptor beta (RORb), RORB (gene 6096), sequence (Q92753 whole entry, looked up, the tested form may be a part): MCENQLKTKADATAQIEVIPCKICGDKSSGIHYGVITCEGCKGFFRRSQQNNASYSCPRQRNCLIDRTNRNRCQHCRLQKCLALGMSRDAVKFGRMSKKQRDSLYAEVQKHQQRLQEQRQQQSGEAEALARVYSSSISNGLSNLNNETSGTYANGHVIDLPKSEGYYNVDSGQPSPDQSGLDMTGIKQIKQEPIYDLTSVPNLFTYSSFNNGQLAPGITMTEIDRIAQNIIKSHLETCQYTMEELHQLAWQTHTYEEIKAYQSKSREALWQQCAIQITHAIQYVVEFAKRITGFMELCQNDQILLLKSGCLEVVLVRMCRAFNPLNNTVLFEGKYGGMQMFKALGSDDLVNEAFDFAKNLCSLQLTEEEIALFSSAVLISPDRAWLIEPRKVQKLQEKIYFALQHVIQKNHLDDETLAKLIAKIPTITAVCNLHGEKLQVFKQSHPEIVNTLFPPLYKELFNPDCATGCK
Summary of the method: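 HepG2 cells were transiently transfected with multiplexed GAL4-UAS reporter units expressing chimeric nuclear receptor–GAL4 proteins, then dosed for 24 h. Reporter mRNA was quantified by RT-PCR with fluorescent labelling and capillary electrophoresis; gain of signal was fitted relative to DMSO.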

[13] = molecular target: human Peroxisome Proliferator-activated Receptor alpha (PPARa), PPARA (gene 5465) (UniProt Q07869); test: ATG_PPARa_TRANS: Attagene TRANS-FACTORIAL HepG2 Assay for human Peroxisome Proliferator-activated Receptor alpha (PPARa) (AID 2283001; active = hit-call score of the fitted dose curve at least 0.9, where 1 is the maximum)
human Peroxisome Proliferator-activated Receptor alpha (PPARa), PPARA (gene 5465), sequence (Q07869 whole entry, looked up, the tested form may be a part): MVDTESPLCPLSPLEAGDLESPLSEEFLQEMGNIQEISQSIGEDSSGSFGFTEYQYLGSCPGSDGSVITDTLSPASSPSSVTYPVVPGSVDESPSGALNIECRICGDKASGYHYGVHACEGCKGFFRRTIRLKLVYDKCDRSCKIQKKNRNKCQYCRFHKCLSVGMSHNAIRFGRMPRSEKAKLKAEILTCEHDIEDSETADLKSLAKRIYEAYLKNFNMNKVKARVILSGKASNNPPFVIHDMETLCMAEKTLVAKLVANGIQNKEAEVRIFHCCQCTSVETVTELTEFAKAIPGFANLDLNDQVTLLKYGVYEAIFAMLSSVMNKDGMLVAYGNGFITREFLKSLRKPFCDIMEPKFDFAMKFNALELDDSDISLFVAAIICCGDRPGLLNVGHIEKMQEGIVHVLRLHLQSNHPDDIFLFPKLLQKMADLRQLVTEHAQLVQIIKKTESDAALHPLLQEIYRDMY
Summary of the method: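 Measures transcriptional activity of an exogenous chimeric PPARa-Gal4 protein in transiently transfected HepG2 cells after 24 h dosing. Reporter mRNA quantified via RT-PCR and capillary electrophoresis; DMSO served as negative control.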

[14] = molecular target: human Retinoid X Receptor beta (RXRb), RXRB (gene 6257) (UniProt P28702); test: ATG_RXRb_TRANS: Attagene TRANS-FACTORIAL HepG2 Assay for human Retinoid X Receptor beta (RXRb) (AID 2283013; active = hit-call score of the fitted dose curve at least 0.9, where 1 is the maximum)
human Retinoid X Receptor beta (RXRb), RXRB (gene 6257), sequence (P28702 whole entry, looked up, the tested form may be a part): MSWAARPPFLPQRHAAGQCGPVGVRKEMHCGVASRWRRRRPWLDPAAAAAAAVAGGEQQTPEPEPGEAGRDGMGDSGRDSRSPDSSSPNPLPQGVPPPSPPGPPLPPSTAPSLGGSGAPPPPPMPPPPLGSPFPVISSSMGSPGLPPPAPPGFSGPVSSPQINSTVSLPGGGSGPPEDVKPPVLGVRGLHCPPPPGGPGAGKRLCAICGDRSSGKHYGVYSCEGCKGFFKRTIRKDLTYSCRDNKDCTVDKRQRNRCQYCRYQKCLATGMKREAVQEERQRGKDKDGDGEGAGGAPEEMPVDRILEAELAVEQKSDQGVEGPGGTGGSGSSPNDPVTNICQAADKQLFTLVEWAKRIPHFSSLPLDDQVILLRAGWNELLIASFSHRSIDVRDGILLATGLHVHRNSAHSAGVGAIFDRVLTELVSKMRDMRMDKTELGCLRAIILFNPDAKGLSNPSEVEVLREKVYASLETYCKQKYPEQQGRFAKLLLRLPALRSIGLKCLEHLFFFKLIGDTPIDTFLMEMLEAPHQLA
Summary of the method: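 HepG2 cells transiently transfected with multiplexed reporter units driven by GAL4-UAS and exogenous chimeric NR-Gal4 proteins; treated 24 h. Reporter mRNA measured by RT-PCR, 6-FAM labelling and capillary electrophoresis; gain-of-signal fitted versus DMSO baseline.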

[15] = BSK_3C_TissueFactor: BioMAP Diversity Plus: 3C Assay for Tissue Factor Biomarker Activity (AID 2282997); details: BioMAP 3C HUVEC, tissue factor biomarker readout; actives raise or lower the signal
Summary of the method: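 HUVEC were treated 24 h, then surface tissue factor measured by ELISA and fitted bidirectionally against DMSO. Parallel SRB total-protein staining assessed overt cytotoxicity at the same time point.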

[16] = molecular target: human RAR-related Orphan Receptor gamma (RORg), RORC (gene 6097) (UniProt P51449); test: ATG_RORg_TRANS: Attagene TRANS-FACTORIAL HepG2 Assay for human RAR-related Orphan Receptor gamma (RORg) (AID 2283011; active = hit-call score of the fitted dose curve at least 0.9, where 1 is the maximum)
human RAR-related Orphan Receptor gamma (RORg), RORC (gene 6097), sequence (P51449 whole entry, looked up, the tested form may be a part): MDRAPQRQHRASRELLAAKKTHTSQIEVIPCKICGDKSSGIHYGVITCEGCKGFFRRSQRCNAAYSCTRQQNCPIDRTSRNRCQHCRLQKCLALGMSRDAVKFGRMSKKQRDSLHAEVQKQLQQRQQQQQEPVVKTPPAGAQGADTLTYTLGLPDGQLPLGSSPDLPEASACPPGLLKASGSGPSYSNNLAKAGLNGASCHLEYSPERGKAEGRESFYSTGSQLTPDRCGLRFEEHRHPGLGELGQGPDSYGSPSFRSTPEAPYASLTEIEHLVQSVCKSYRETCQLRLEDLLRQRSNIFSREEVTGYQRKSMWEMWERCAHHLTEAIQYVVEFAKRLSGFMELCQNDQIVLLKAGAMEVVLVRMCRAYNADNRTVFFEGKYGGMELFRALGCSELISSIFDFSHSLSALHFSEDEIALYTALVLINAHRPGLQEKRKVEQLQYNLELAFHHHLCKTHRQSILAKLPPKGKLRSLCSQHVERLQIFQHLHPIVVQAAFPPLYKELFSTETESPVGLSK
Summary of the method: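 HepG2 cells transiently transfected with GAL4-UAS reporter units and chimeric RORg-Gal4 construct; after 24 h chemical exposure, reporter mRNA measured by RT-PCR with fluorescent capillary electrophoresis, gain of signal fitted against DMSO.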

[17] = molecular target: Retinoic acid receptor RXR-alpha (Homo sapiens) (UniProt P19793); test: ATG_RXRa_TRANS: Attagene TRANS-FACTORIAL HepG2 Assay for human Retinoid X Receptor alpha (RXRa) (AID 2283012; active = hit-call score of the fitted dose curve at least 0.9, where 1 is the maximum)
Retinoic acid receptor RXR-alpha (Homo sapiens), sequence (P19793 whole entry, looked up, the tested form may be a part): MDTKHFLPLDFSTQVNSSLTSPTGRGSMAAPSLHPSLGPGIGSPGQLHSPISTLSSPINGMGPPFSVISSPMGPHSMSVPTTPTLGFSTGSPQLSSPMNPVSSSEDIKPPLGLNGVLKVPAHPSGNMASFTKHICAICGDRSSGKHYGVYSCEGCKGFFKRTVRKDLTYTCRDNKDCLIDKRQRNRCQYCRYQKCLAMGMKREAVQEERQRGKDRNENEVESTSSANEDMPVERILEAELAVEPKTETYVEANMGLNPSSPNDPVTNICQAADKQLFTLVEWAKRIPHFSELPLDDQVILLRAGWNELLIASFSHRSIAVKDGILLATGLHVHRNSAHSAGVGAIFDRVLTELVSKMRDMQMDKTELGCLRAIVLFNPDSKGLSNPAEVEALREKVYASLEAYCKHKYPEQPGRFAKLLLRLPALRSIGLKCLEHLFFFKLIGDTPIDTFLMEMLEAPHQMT
Summary of the method: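 HepG2 cells transiently transfected with multiplexed GAL4-UAS reporter units and chimeric NR-GAL4 fusions, dosed 24 h. Reporter mRNA measured by RT-PCR, FAM labelling, HpaI digestion and capillary electrophoresis; gain-of-signal fitted relative to DMSO baseline.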

[18] = molecular target: Nuclear receptor subfamily 1 group I member 2 (Homo sapiens) (UniProt O75469); test: ATG_PXR_TRANS: Attagene TRANS-FACTORIAL HepG2 Assay for human Pregnane X Receptor (PXR) (AID 2283008; active = hit-call score of the fitted dose curve at least 0.9, where 1 is the maximum)
Nuclear receptor subfamily 1 group I member 2 (Homo sapiens), sequence (O75469 whole entry, looked up, the tested form may be a part): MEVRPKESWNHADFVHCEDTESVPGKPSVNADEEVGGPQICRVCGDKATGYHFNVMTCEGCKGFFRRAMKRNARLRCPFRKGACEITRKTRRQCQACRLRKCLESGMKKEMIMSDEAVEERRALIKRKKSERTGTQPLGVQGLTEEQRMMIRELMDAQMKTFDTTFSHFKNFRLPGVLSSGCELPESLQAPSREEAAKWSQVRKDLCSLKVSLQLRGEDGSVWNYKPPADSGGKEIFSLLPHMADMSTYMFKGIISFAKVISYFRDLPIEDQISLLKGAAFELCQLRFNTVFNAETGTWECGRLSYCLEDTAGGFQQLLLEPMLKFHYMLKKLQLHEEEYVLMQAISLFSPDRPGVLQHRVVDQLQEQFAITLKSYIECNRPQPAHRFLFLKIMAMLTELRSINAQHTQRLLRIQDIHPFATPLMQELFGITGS
Summary of the method: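 Read-out is fluorescence of labelled reporter cDNA fragments separated by capillary electrophoresis after RT-PCR and HpaI digestion. Source: HepG2 cells carrying PXR-GAL4/UAS reporter constructs, treated 24 h; activity fitted upward relative to DMSO.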

[19] = molecular target: human Thyroid Receptor alpha (THRa1), THRA (gene 7067) (UniProt P10827); test: ATG_THRa1_TRANS: Attagene TRANS-FACTORIAL HepG2 Assay for human Thyroid Receptor alpha (THRa1) (AID 2283014; active = hit-call score of the fitted dose curve at least 0.9, where 1 is the maximum)
Summary of the method: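 HepG2 cells transiently transfected with chimeric NR-Gal4 and GAL4-UAS reporter units, dosed 24 h. Reporter mRNA quantified by RT-PCR, fluorescent labeling, HpaI digestion and capillary electrophoresis; gain-of-signal fit versus DMSO.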

Measured: AC50

Cc1ccc(C)c(O)c1
not listed: [13] | [14] | [15] | [16] | [17] | [18] | [19]
inactive: all other assays above

CCCCCCc1ccc(O)cc1O
active: [1] 24.3 µM | [2] 50.9 µM | [4] 31.8 µM | [6] 32.2 µM | [9] 30.2 µM | [10] 31.2 µM | [14] 24.2 µM
inactive: [3] | [13]

CCC(C)(C)C(=O)O[C@H]1C[C@@H](C)C=C2C=C[C@H](C)[C@H](CC[C@@H]3C[C@@H](O)CC(=O)O3)[C@H]21
active: [15] 20 µM | [4] 16.9 µM | [5] 29.9 µM | [6] 34.5 µM | [9] 4.32 µM
not listed: [12] | [14] | [18] | [19]
inactive: all other assays above

Cn1c(=O)c2c(ncn2C)n(C)c1=O
not listed: [7] | [10] | [11] | [13] | [15] | [16] | [19]
inactive: all other assays above

CC(C)=CCC/C(C)=C/CO
active: [10] 63.6 µM
not listed: [5] | [7] | [11] | [18] | [19]
inactive: all other assays above

CC1=CC(=O)CC(C)(C)C1
inactive: [1] | [2] | [3] | [15] | [4] | [5] | [6] | [8] | [9] | [12]

Cc1[nH]cnc1C[C@H]1CCc2c(C)c3ccccc3n2C1=O
active: [2] 21 µM | [3] 7.45 µM | [4] 27.4 µM | [6] 29.6 µM | [9] 26.1 µM
not listed: [5] | [10] | [12] | [16] | [18]
inactive: all other assays above

From PubChem BioAssay (EPA / NIEHS)
